An excerpt weighted towards active compounds, which were near 3.5% of everything screened.
FBW7 act: FBW7 E3 ligase activators, primary screen, biochemical, AlphaScreen, human; F-box/WD repeat-containing protein 7 (Homo sapiens), Q969H0; AlphaScreen FBW7–phospho-cyclin E peptide binding, activator screen; normalized activity (activation), % at 26.1 µM; hit rate 0.13% among 650,000; AID 1259310, 2017; in the data active = normalized activity above about 1.9%;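 note: purified mutant Fbw7 with reduced substrate affinity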
GPR151 ag: activators of human GPR151, primary screen, cell-based, PathHunter beta-arrestin, luminescence; G-protein coupled receptor 151 (Homo sapiens), Q8TDV0; hit rate 1% among 650,000; activation, % at 11.2 µM; PathHunter beta-arrestin GPR151 cells; in the data active = activation above about 4.9%;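 note: 0% = median of compound wells and 100% = cells with positive control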
MITF primary: MITF inhibitors, primary screen, biochemical, AlphaScreen, human; Microphthalmia-associated transcription factor (Homo sapiens), O75030; AlphaScreen MITF homodimerization, bead proximity signal; inhibition, % at 2.6 µM; hit rate 0.91% among 650,000; AID 1259374, 2018; in the data active = inhibition above about 50%;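 note: 0% = vehicle wells with protein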
TEAD-YAP block: TEAD-YAP interaction inhibition, primary screen, TEAD-YAP interaction inhibitor project, luminescence, HEK-TIYL cells. TEAD-Gal4/YAP UAS-luciferase luminescence. inhibition, % at 9.12 µM. hit rate 1.4% among 640,000; in the data active = inhibition above about 32%;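 note: 0% = median of test compound wells and 100% = reference inhibitor wells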
GPR151 conf act: GPR151 activators, triplicate retest, confirmation, cell-based, PathHunter beta-arrestin, luminescence. shares compounds with GPR151 ag. GPR151 PathHunter beta-arrestin cells, 90 min; % of EA-reagent control over plate median. activation, % at 11.2 µM. 6,700 tested, under 10 active;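 active = mean percent activation across replicates above the confirmation screen cutoff of 4.91%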
GPR119 ag: GPR119 activators in beta-arrestin cells, counter-screen for GPR151 activator project, cell-based, PathHunter beta-arrestin, luminescence, triplicate. activation, % at 11.2 µM. hit rate 0.3% among 6,700. shares compounds with GPR151 ag. 90 min; 0 = compound-well median, 100 = enzyme-acceptor control;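 active = mean percent activation in the counterscreen above 29.09%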;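 note: counterscreen on off-target GPR119 to flag nonselective hits from the GPR151 activator screen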
Target sequence (Q8TDV5 whole entry, looked up): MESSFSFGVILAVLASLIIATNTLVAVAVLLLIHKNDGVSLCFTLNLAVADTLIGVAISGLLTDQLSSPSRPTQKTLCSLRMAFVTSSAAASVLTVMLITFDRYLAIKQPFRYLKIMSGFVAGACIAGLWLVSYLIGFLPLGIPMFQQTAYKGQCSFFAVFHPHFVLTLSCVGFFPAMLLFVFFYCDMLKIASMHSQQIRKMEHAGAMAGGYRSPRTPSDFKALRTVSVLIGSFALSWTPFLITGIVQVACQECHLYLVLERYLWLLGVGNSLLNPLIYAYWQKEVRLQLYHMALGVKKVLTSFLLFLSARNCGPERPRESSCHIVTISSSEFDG
* = called active by the depositor; nt = no result shown.

SMILES	FBW7 act	GPR151 ag	MITF primary	TEAD-YAP block	GPR151 conf act	GPR119 ag
O=C(NC1CCN(Cc2ccccc2)CC1)c1cccc(-c2csc3ccccc23)c1	0	0	6	-1	nt	nt
CCOC(=O)c1cccc(NC(=O)COc2ccc(C(C)C)c(C)c2)c1	1	5.0*	10	-11	0	4
CC(Oc1cccc(Br)c1)C(=O)Nc1ccc2c(c1)OCO2 (stereo unspecified)	0	5.4*	9	0	0	0
COc1cc(/C=C2\SC(=Nc3ccccc3)NC2=O)ccc1O	0	-1	13	2	nt	nt
OCCC1CN(Cc2cc3ccccc3[nH]2)CCN1Cc1ccccc1F (stereo unspecified)	0	2	6	2	nt	nt
Cn1nnnc1SCc1nnc(-c2ccccc2)o1	0	1	-3	-25	nt	nt
CCN(CCCNC(=O)C1c2ccccc2C(=O)N(c2ccc(OC)cc2)C1c1ccc(OC)cc1)c1cccc(C)c1 (stereo unspecified)	1	1	18	2	nt	nt
C/C(=N\NC(=O)Cn1nnc(-c2ccccc2)n1)c1nonc1C	0	16*	13	1	-1	-14
CCCOc1ccc(/C=N/NC(=O)Cc2cn3ccsc3n2)c(O)c1	0	0	2	-23	nt	nt
CCCS(=O)(=O)c1c(S(=O)(=O)CCC)c2ccc(C(C)=O)cn2c1C(=O)c1ccc(OC)cc1	0	6.1*	-1	-3	1	18
CCNC(=O)C(Cc1ccc([N+](=O)[O-])cc1)NC(=O)OCc1ccccc1 (stereo unspecified)	0	5.6*	-2	-11	0	6
Cc1ccc(NC(=O)CN(C)CC(=O)Nc2ccc(F)c(F)c2F)c(Cl)c1	0	-1	5	-4	nt	nt
Cn1nnnc1SCc1nnc(-c2cccs2)o1	0	7.6*	2	-21	1	14
COc1ccc(-c2oc3ncn4nc(-c5cccc6ccccc56)nc4c3c2-c2ccc(OC)cc2)cc1	0	5.3*	-1	4	0	11
Cc1nc(-c2ccc(S(=O)(=O)N3CCOCC3)cc2)cs1	0	8.6*	4	1	0	2
COc1ccc(S(=O)(=O)N(CC(=O)O)Cc2ccccc2)cc1C	0	-1	-14	12	nt	nt
O=C1c2ccccc2NC(c2ccc(Cl)cc2Cl)N1c1ccc(F)c(Cl)c1 (stereo unspecified)	0	-2	-6	-52	nt	nt
O=C(Cc1ccc(Cl)cc1)Nc1ccc2oc(-c3ccccc3F)nc2c1	0	-1	2	-13	nt	nt
Cc1cc(C=C2C(=O)NC(=S)NC2=O)c(C)n1-c1ccc([N+](=O)[O-])cc1	0	6.1*	1	-14	0	7
CCC(Sc1nc2nc(C)c(Cc3ccc(F)cc3Cl)c(C)n2n1)C(=O)Nc1ccccc1OC (stereo unspecified)	0	5.4*	-9	-11	0	6
O=C(Nc1ccccc1-c1nc2ccccc2[nH]1)c1ccccc1[N+](=O)[O-]	0	0	6	7	nt	nt
Cc1cccc(C2=N/C(=C\c3cccc(I)c3)C(=O)O2)c1	0	0	-9	5	nt	nt
O=C(Cc1ccccc1)Nc1cnn(-c2cccc(C(=O)Nc3ccc(Cn4ccnc4)cc3)c2)c1	0	0	-4	3	nt	nt
COC(=O)c1ccccc1NC(=O)C1CCCN(c2nc(-c3ccc(OC)cc3)no2)C1 (stereo unspecified)	0	-1	20	-10	nt	nt
O=C(CNS(=O)(=O)c1ccc(Br)cc1)Nc1cccc(F)c1	0	1	12	-1	nt	nt
SMILES	FBW7 act	GPR151 ag	MITF primary	TEAD-YAP block	GPR151 conf act	GPR119 ag
O=C1NC(=S)NC(=O)C1=Cc1ccc(N2Cc3ccccc3C2)cc1	0	-1	21	9	nt	nt
Cc1cc(-n2c(SCc3ccccc3)nc3ccsc3c2=O)ccc1Cl	0	5.6*	1	-7	1	8
CCOC(=O)C1=CN(Cc2ccc(Cl)cc2)C=C(C(=O)OCC)C1c1ccccc1OC(C)C	0	-1	8	-2	nt	nt
CC(=O)Nc1ccccc1OC(F)F	0	7.1*	7	-3	1	13
O=C(CCCOc1ccccc1)NNC(=O)c1ccccc1	0	26*	1	0	1	11
COc1ccc(N=C2NC(=O)CC(C(=O)Nc3ccccc3F)S2)cc1 (stereo unspecified)	0	0	-7	-2	nt	nt
COc1ccc(/C=N/NC(=O)c2cccc(C)c2)cc1O	0	1	-6	-9	nt	nt
CCS(=O)(=O)N1CCN(c2nc(C)c(C)c(=O)[nH]2)CC1	0	-1	-24	3	nt	nt
Cc1cc(C(=O)CSc2nc(N)cc(N)n2)c(C)n1Cc1ccc2c(c1)OCO2	0	-1	10	-9	nt	nt
COc1ccccc1N(CC(N)=O)S(C)(=O)=O	0	-1	-2	-4	nt	nt
CC(NC(=O)COc1ccccc1C#N)c1ccccc1 (stereo unspecified)	0	-1	-6	3	nt	nt
O=C(CSc1nnc(-c2ccco2)o1)c1ccc2c(c1)OCCO2	0	12*	12	10	0	-5
Nc1c(Cl)cc(-n2c(-c3ccccc3)n[nH]c2=S)cc1Cl	0	5.5*	-1	5	0	-3
Cc1nc2ccccc2n1CC(=O)N1CCc2c(nc(N3CCCC3)[nH]c2=O)C1	0	17*	12	6	-1	5
CC1=NN(c2ccccc2C)C(=O)C1N=Nc1ccccc1 (stereo unspecified)	0	-1	1	3	nt	nt
O=C(NCc1cccnc1)c1cc(-c2ccc(F)cc2)no1	0	5.0*	14	-23	0	-6
NC(=O)C1CCN(C(=O)CCc2cccc(Oc3ccc(F)cc3)c2)CC1	0	0	3	5	nt	nt
O=C(NC12CC3CC(CC(C3)C1)C2)c1cc([N+](=O)[O-])ccc1Cl	0	-1	11	20	nt	nt
COc1cc(NC(=O)c2nn3c(c2Cl)NC(c2ccccc2)CC3C(F)(F)F)cc([N+](=O)[O-])c1 (stereo unspecified)	0	1	-9	-10	nt	nt
Cc1ccc(CN2CCNC(=O)C2CC(=O)N2CCN(Cc3csc(C)n3)CC2)o1 (stereo unspecified)	0	5.1*	-4	2	0	2
COc1ccc(CCN2C(=O)CC(C(=O)Nc3ccc(F)cc3)SC2=Nc2ccc(Cl)cc2)cc1OC (stereo unspecified)	0	1	15	3	nt	nt
COc1ccc(C2CC(c3ccc(OC(F)F)cc3)n3ncnc3N2)cc1 (stereo unspecified)	0	7.4*	-22	-1	1	4
CCCc1ccc(-c2ccc(C(=O)Nc3nc4ccccc4s3)cc2)nc1	0	1	8	7	nt	nt
CCOc1ccc(NC(=O)Cn2c(-n3nc(C)cc3C)nc(C)cc2=O)cc1	0	9.1*	10	14	1	7

From PubChem BioAssay
